# Measurements published in PubChem BioAssay (NCI).
# The panel holds about 83,000 compounds, 20% with a hit somewhere; the sample as a whole holds those more often.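 Values shown are percent growth following 48 h exposure of cells in 96-well plates to a single concentration of compound; below 10 was considered active.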 A number with no mark means an inactive call. Activity calls are given as the source filed them.
# Assays:
# Assay in all cases: NCI-60 one-dose screen, 48 h (100 = growth as untreated, 0 = no growth, -100 = all killed)
# Details in all cases: 10 µM
# [1] = test system: NCI-H23 lung
# [2] = test system: NCI-H226 lung
# [3] = test system: NCI-H322M lung
# [4] = test system: NCI-H460 lung
# [5] = test system: HOP-92 NSCLC
# [6] = test system: NCI-H522 lung
# [7] = test system: A549/ATCC NSCLC
# [8] = test system: 786-0 renal
# [9] = test system: COLO 205 colon
# [10] = test system: DU-145 prostate
# [11] = test system: K-562 leukemia
# [12] = test system: MALME-3M melanoma
# [13] = test system: MDA-MB-231 breast
# [14] = test system: RXF 393 renal
# [15] = test system: SF-268 CNS
# [16] = test system: SF-295 CNS
# [17] = test system: SF-539 CNS
# [18] = test system: UACC-257 melanoma
# [19] = test system: M14 melanoma
# [20] = test system: HOP-62 NSCLC
Structure (SMILES),growth [1] [%],growth [2] [%],growth [3] [%],growth [4],growth [5],growth [6],growth [7] [%],growth [8] [%],growth [9] [%],growth [10],growth [11],growth [12] [%],growth [13] [%],growth [14],growth [15],growth [16],growth [17],growth [18] [%],growth [19],growth [20] [%]
c1ccc2c(c1)Sc1ccccc1S2,99,95.9,92.5,101%,81.8%,98.6%,94.2,94.9,111,108%,103%,101,94.1,99.5%,109%,101%,106%,99.9,103%,
O=C(CC(=O)c1ccccc1O)c1ccccc1,80.8,88.6,103,88.8%,100%,83.1%,89.8,89.5,101,91.8%,,115,91.1,103%,90.7%,89.5%,95.5%,95.7,97.4%,
CC(=O)Cc1ccc(-c2ccccc2)cc1,95.6,91.5,85.9,103%,96.3%,111%,94.8,105,115,107%,108%,77.1,95.9,102%,98%,99.8%,108%,98.8,109%,
Cc1cccc(CO)c1,94.5,99,102,105%,102%,105%,102,104,105,98.1%,97.7%,104,104,121%,95.4%,100%,108%,99.9,108%,
O=C(O)c1cc([N+](=O)[O-])ccc1Cl,104,107,117,114%,82.1%,73%,95.3,99.2,107,121%,97.7%,131,101,112%,114%,101%,105%,99.5,114%,
CC1(C(N)=O)CCC(C(=O)O)C1(C)C (stereo not given),103,95.5,95.2,103%,94.3%,106%,98,98,108,113%,114%,74.9,91.2,104%,104%,91.2%,96.8%,99.5,108%,
CCCCC(CC)COC(C)=O (stereo not given),100,105,98,106%,95.6%,105%,105,96,100,106%,95.1%,96.4,106,117%,96.6%,99.3%,92.1%,104,102%,
CC(=O)OC1CC2C(C)(C)OC3CC(=O)OCC32C2CCC3(C)C(=CCC3c3ccoc3)C12C (stereo not given),108,98.7,111,108%,-13% (active),35.6%,104,103,76.1,92.5%,95.5%,85.2,115,105%,98.6%,107%,104%,72.7,115%,
O=C(Nc1ccccc1)OCCc1ccccc1,108,103,116,103%,82.5%,,102,97.2,119,108%,114%,107,119,93.3%,111%,80.9%,99%,,110%,
N/N=C(/Cc1ccccc1)NNC(N)=S,99,108,82.7,103%,119%,72.4%,74.4,111,,106%,103%,95.4,111,112%,97.4%,105%,98.5%,92.3,93.5%,
CCOC(=O)C1OC1c1ccccc1 (stereo not given),98.6,100,101,103%,99.2%,104%,102,98.3,102,107%,103%,103,111,112%,97.5%,93.2%,99.4%,106,97.8%,
NC(=S)CN1CCOCC1,106,114,91.6,105%,91.9%,97.9%,110,,118,107%,97.7%,110,106,115%,102%,131%,111%,117,120%,
Oc1ccc(N=Nc2ccc(Br)cc2)c(O)c1,19.6,83.6,67,8.13% (active),64.3%,-32.1% (active),12.5,15.6,129,-11.8% (active),6.18% (active),36.2,41.9,-58.3% (active),30.8%,15.4%,-18.6% (active),20.6,-19.2% (active),
O=C1OC(c2ccc(F)cc2)CC1CN1CCOCC1 (stereo not given),98.8,107,102,108%,94.5%,,100,105,93.1,106%,113%,95.6,105,111%,104%,89.9%,96.9%,,104%,
O=C(O)[C@@H]1[C@H]2C[C@H]3c4[nH]c5ccccc5c4CCN3C[C@@H]2CC[C@@H]1O,102,103,110,121%,109%,18.2%,101,76,123,106%,129%,66.1,108,111%,107%,99.2%,108%,105,91.5%,
CC(C)CCOC(=O)c1ccccc1,106,102,95.6,106%,101%,104%,102,99.8,105,108%,102%,96.9,104,119%,102%,100%,98.8%,101,100%,
NC(=O)c1ccc(N=C(N)N=C(N)N)cc1,102,84.1,90.6,104%,83.2%,103%,,96.4,115,107%,97.6%,93.1,106,89.6%,94.7%,96.8%,96.8%,,110%,
CCOC(=O)C(O)C(O)C(=O)OCC (stereo not given),100,106,102,103%,94.1%,101%,104,105,106,106%,102%,106,110,125%,102%,104%,109%,106,104%,

Structure (SMILES),growth [1] [%],growth [2] [%],growth [3] [%],growth [4],growth [5],growth [6],growth [7] [%],growth [8] [%],growth [9] [%],growth [10],growth [11],growth [12] [%],growth [13] [%],growth [14],growth [15],growth [16],growth [17],growth [18] [%],growth [19],growth [20] [%]
C=CCCCCCCCCCOC(C)=O,100,96.7,102,109%,90.2%,102%,,108,110,102%,93.6%,93.1,97,103%,96.9%,105%,105%,,104%,
CCOC(=O)CNN,102,90.7,98,99.6%,99.4%,96.7%,101,106,110,98.6%,79.5%,103,107,108%,103%,102%,108%,97,107%,
Cc1ncc(C#N)c(N)n1,99,94.8,89.1,102%,87.1%,102%,106,96.4,107,114%,120%,93.8,98.9,89.6%,107%,98%,105%,106,95.9%,
CC1(C)Nc2cccc3c(N=Nc4ccc(N=Nc5ccccc5)c5ccccc45)ccc(c23)N1,85.1,94,91.4,92.1%,82.6%,,99.3,122,89.2,120%,123%,132,66.9,124%,106%,100%,94.5%,95.9,91.6%,
CC1OC(Oc2c(-c3ccc(O)c(O)c3)oc3cc(O)cc(O)c3c2=O)C(O)C(O)C1O (stereo not given),102,96.1,106,105%,88.6%,102%,102,108,104,109%,103%,110,107,110%,104%,105%,110%,104,106%,
FC(F)(F)c1ccc2c(c1)N(CCCN1CCN(C3CC3)CC1)c1ccccc1S2,27,75.4,112,24.4%,51.1%,28.7%,67.3,63.9,79.9,2.25% (active),24.5%,96.7,83,80.7%,-4.95% (active),3.21% (active),94.2%,74.4,34.3%,
C/C(=C\c1ccc([N+](=O)[O-])cc1)C(=O)O,102,98.3,111,102%,95.1%,87.1%,91.7,96.7,,110%,97.9%,108,102,102%,105%,98.4%,100%,98.8,95.1%,
COc1cc(/C=C(\C#N)C(=O)c2ccccc2)ccc1OCc1ccccc1,91.5,92.3,91.6,101%,95.7%,97.6%,104,101,,102%,120%,86.1,94.6,100%,93.2%,103%,99.9%,106,97.5%,
CC1(C)OC(=O)C(c2ccsc2)C(=O)O1,95,105,102,113%,104%,82.6%,84.7,108,,107%,107%,112,111,107%,99.6%,108%,98.9%,104,106%,
CCCCCCCCCCC(C)Br (stereo not given),102,101,94.5,113%,,104%,97.1,97,110,113%,93.2%,104,113,103%,113%,94.9%,110%,101,112%,
COC(=O)c1[nH]c(=O)c(C#N)c(C(=O)OC)c1C(=O)c1ccccc1,95.4,97.7,101,102%,101%,99.7%,93.7,100,123,104%,102%,96.8,,122%,99.4%,96.2%,97.1%,86.1,107%,
CCOC(=O)CCCC(=O)OCC,97.9,104,99.2,105%,101%,105%,101,102,101,103%,101%,95.7,100,,96.7%,101%,98.4%,99,99.2%,
Cc1nc2c(ccc3ccccc32)s1,98,109,116,115%,93.7%,103%,98.6,101,110,123%,115%,110,107,116%,116%,104%,100%,101,98.5%,
CSC(=N\N=C\c1ccc(N(C)C)cc1)/N=C/N(C)C,112,90,102,95.4%,,107%,103,103,110,117%,111%,104,106,95.1%,111%,84.6%,96%,100,104%,
CC1CCC2C(C)(C)C3CC12CC1OC13C (stereo not given),107,99.1,117,100%,,91.7%,110,98,109,117%,123%,107,110,98.9%,110%,104%,98.9%,113,109%,
O=C(Cc1ccccc1)Cc1ccccc1,103,100,104,102%,,97%,96,95.2,110,113%,110%,115,109,,103%,108%,101%,93.1,102%,
Cc1cc(OCCO)cc(C)c1Cl,106,108,,114%,114%,114%,104,97.3,123,117%,118%,,114,134%,109%,130%,111%,110,112%,111
COC(=O)Nc1cccc(Cl)c1OC,107,96.5,107,38.2%,,92.7%,106,104,127,114%,113%,106,124,90%,107%,81.8%,98.2%,103,110%,
